NALP1 yeast inh: NALP1 inhibition; S. cerevisiae NALP1/ASC/caspase-1 growth, X-gal OD620, 72 h; inhibition, % at 10 µM; hit rate 0.61% among 280,000; AID 2071; in the data active = inhibition mostly above about 24%, no sharp cut-off; inactive = mostly below about 32%
tim23-1 inh: inhibits growth of tim23-1 mutant yeast. S. cerevisiae tim23-1 growth, BacTiter-Glo luminescence, 24 h. inhibition, % at 20 µM. hit rate 1.3% among 330,000. AID 463212;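 active = growth inhibition of the mutant yeast at or above 50%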;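 also: temperature-sensitive mutant grown at 25 °C; plate controls were DMSO-treated mutant yeast for no effect and medium wells lacking yeast for full effect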
TIM10 inh: TIM10 yeast growth inhibition; S. cerevisiae TIM10 strain growth, BacTiter-Glo luminescence, 24 h; inhibition, % at 10 µM; hit rate 1.4% among 330,000;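 active = inhibition of 40% or more at the single tested concentration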;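 also: wild-type TIM10 isogenic control strain grown at permissive 25 °C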
NLRP3 yeast inh: blocks the NALP3 inflammasome reconstituted in yeast; Yeast reconstituted NLRP3/ASC/caspase-1, beta-gal luminescence, 24 h; inhibition, % at 10 µM; hit rate 0.39% among 330,000;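 active = inhibition of 50% or more; inactive = inhibition below 50%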;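 also: plate controls were induced DMSO wells for no effect and uninduced yeast grown without galactose for full effect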
tim10-1 inh: inhibits growth of tim10-1 mutant yeast; S. cerevisiae tim10-1 ts strain growth, BacTiter-Glo, 24 h; inhibition, % at 20 µM; hit rate 2.2% among 330,000;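 active = inhibition of at least 40%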;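 also: mutant grown at 25 °C; 0% = DMSO wells with yeast and 100% = wells holding no yeast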
tim10-1 confirm: confirmation of tim10-1 mutant yeast growth inhibitors; AID 463213; S. cerevisiae tim10-1 ts strain growth, BacTiter-Glo, 24 h; hit rate 56% among 7,400; inhibition, % at 20 µM; shares compounds with tim10-1 inh;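 active = inhibition of yeast growth at or above a set limit in either of two repeat tests at 20 µM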;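 also: tim10-1 mutant grown at permissive 25 °C to find synthetic lethal compounds; 0% = DMSO yeast wells and 100% = medium wells without yeast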
The depositor's hits bear a star; . = not tested or not shown. Compounds with a hit are over-represented: about 4% of the library has one in this group of screens.

SMILES | NALP1 yeast inh | tim23-1 inh | TIM10 inh | NLRP3 yeast inh | tim10-1 inh | tim10-1 confirm
O=C1/C(=C\c2cc3c(cc2Br)OCO3)N2CCC1CC2 | 36 | 48 | 28 | -3 | 53* | 38*
Cc1ccc(N=C(N(C)C)P(=O)(N(C)C)N(C)C)cc1 | 24* | 35 | -1 | 11 | 0 | .
COC(=O)C1=C(c2c(C)noc2C)C[C@@H]2CC[C@H]1N2C(=O)NC1CCCCC1 | . | 13 | -2 | 10 | 5 | .
CN(C)C(=O)Oc1ccc2c(=O)c(Oc3ccccc3Br)coc2c1 | 12 | 29 | 15 | 0 | 46* | 13
CC(C)=CCSc1nnc([C@@H](N)Cc2c[nH]c3ccccc23)o1 | -2 | 33 | 9 | 19 | 45* | 32*
Brc1ccc2[nH]cc(/C=N/N3CCCCC3)c2c1 | 20 | 47 | 18 | 28 | 42* | 22
N[C@@H](Cc1c[nH]c2ccccc12)c1nnc(SCc2ccccc2)o1 | 1 | 38 | 33 | 19 | 43* | 47*
C[C@]12CC[C@@H](O)CC1=CCC1C2CC[C@]2(C)C(=O)[C@H](F)CC12 (stereo partly specified) | . | 17 | -16 | 50 | 11 | .
COC(=O)C1=C(c2ccc(-c3ccccc3)c(F)c2)C[C@@H]2CC[C@H]1N2C(=O)NCCc1ccccc1 | . | 21 | 5 | -4 | 24 | .
Cc1nn(CC(C)C)c(Cl)c1C(=O)NC1CCCCC1 | . | 10 | -2 | 26 | 7 | .
CCCCn1c(N)c(C(=O)NCc2cccs2)c2nc3ccccc3nc21 | 7 | 36 | 25 | 17 | 41* | 24
N#Cc1cc2c(nc1SCC(=O)Nc1cc(Cl)ccc1Cl)C1CCN2CC1 | 18 | 21 | 11 | 19 | 40* | 23
CCC(=NCc1ccco1)c1c(O)n(C)c(=O)n(C)c1=O | . | -11 | -17 | 3 | 1 | .
COC(=O)C1=C(c2cc3ccccc3o2)C[C@@H]2CC[C@H]1N2C(=O)NCc1ccco1 | . | 16 | -11 | 13 | 7 | .
CC(=NCc1ccco1)c1c(O)n(C)c(=O)n(C)c1=O | 42* | 8 | 8 | 9 | 12 | .
COc1cccc(C2CCN(CC(=O)Nc3cc(Cl)ccc3OC)CC2O)c1 (stereo unspecified) | 11 | 25 | 2 | 25 | 41* | 4
C=C(C=O)CC1CC(O)[C@]2(C)OC3CC4OC5C[C@]6(C)O[C@]7(C)CCC8OC9C[C@]%10(C)OC%11C(C)=CC(=O)OC%11CC%10OC9C[C@@H](C)C8OC7CC6O[C@]5(C)CC5OC5C4OC3CC2O1 (stereo partly specified) | 8 | -7 | -14 | 29 | 59* | 29*
Cn1c(O)c(C(c2ccncc2)c2c(O)n(C)c(=S)n(C)c2=O)c(=O)n(C)c1=S | 7 | 11 | -17 | 5 | 42* | 14
CCn1c(O)c(/C(C)=N/N2CCCCC2c2cccnc2)c(=O)[nH]c1=S (stereo unspecified) | 20 | 24 | 26 | -4 | 48* | 21
COC(=O)C1=C(c2ccc(Cl)c(C(F)(F)F)c2)C[C@@H]2CC[C@H]1N2C(=O)NCCOc1ccccc1Cl | . | 27 | 1 | 10 | 12 | .
Cc1ccc(/C=C2/Sc3ccc(C(=O)N4CCC5(CC4)OCCO5)cc3NC2=O)cc1 | 14 | 40 | 23 | 0 | 47* | 20
CCCCn1c(O)c(C(CC)=NCCN2CCOCC2)c(=O)[nH]c1=O | 44* | 8 | -2 | 27 | 2 | .
CN1CCN(Cc2cc3c(cc2[N+](=O)[O-])OCO3)CC1 | -43 | -10 | -8 | 23 | -17 | .
CN1C(=O)c2ccccc2Sc2ccc(C(=O)N3CCC4(CC3)OCCO4)cc21 | 7 | 29 | 28 | 14 | 2 | .
O=C(NC1CC1)c1cn(Cc2ccccc2)nc1-c1ccccc1 | . | 6 | 2 | 13 | 1 | .
COC(=O)C1=C(c2ccc3ccccc3c2)C[C@@H]2CC[C@H]1N2C(=O)NCc1ccc(C(F)(F)F)cc1 | . | 34 | 3 | 21 | 20 | .
CC(C)CC(C)N (stereo unspecified) | . | 8 | 6 | 8 | 7 | .
C[C@]12CCC3C(CC[C@H]4C[C@H](N)CC[C@]34C)C1CC[C@H]2O (stereo partly specified) | 16 | 21 | 1 | 25 | 22 | .
CCCC(CCC)C(=O)OC[N+](C)(C)CCOC(=O)C(O)(c1ccccc1)C1CCCC1 (stereo unspecified) | 28* | -11 | 12 | 7 | 1 | .
